According to PubChem BioAssay AID624483 (NMMLSC, 2012):
In all, about 360,000 compounds went through this assay and about 11,000 (3.1%) were called active. Roughly 2% stayed inconclusive and do not appear here. Cut-off read from the data, not from the text of the source: active = fluorescence intensity above about 16000; inconclusive = no clear call, values can overlap the other calls; inactive = below that. The full list was thinned out, with actives kept by preference.

Assay: compound fluorescence in toxin protease inhibitor counterscreen, primary screen, artefact control for toxin protease inhibitor project, biochemical, multiplex microsphere, HTS (AID 624483)
Settings: compound autofluorescence counterscreen, microsphere flow cytometry; active compounds read high
In the case of `O=C(Nc1ccccc1)c1ccccc1Br`, the fluorescence intensity is reported as 3570 (inactive).
For `COC(=O)c1ccccc1Sc1c(/C=N/OCc2ccc(Cl)cc2)c(C(F)(F)F)nn1C`, the fluorescence intensity was 2910 (inactive).
For `COc1ccc2oc(=O)c(C(=O)O)cc2c1`, the fluorescence intensity was 20900 (active).
In the case of `CN(CC(=O)Nc1ccccc1Cl)C(=O)COc1cccc2c1OC(C)(C)C2`, the fluorescence intensity is reported as 5770 (inactive).
With `CCCOn1c(-n2nc(C)cc2C)nc2ccccc2c1=O` the fluorescence intensity was 23500 (active).
In the case of `COc1cccc(C(=O)Nc2cc3c(cc2Br)OCCCO3)c1`, the fluorescence intensity is reported as 7110 (inactive).
In the case of `CCC(C)(C)C1CCC(=NNC(=O)c2ccc(Br)o2)CC1` (stereo not given), the fluorescence intensity is reported as 2520 (inactive).
In the case of `O=C(NCc1ccc(F)cc1)c1cc(C2CCCCN2C(=O)c2cccs2)on1` (stereo not given), the fluorescence intensity is reported as 3580 (inactive).
With `CSc1ccc(CNC(=O)C2(C)CCCN2C)cc1` (stereo not given) the fluorescence intensity was 3920 (inactive).
With `COc1ccccc1CC1(C)C(=O)Nc2ccc(OC(F)(F)F)cc21` (stereo not given) the fluorescence intensity was 3460 (inactive).
For `CCOC(=O)CSc1nc2c(sc(=S)n2CCc2ccccc2)c(=O)n1Cc1ccco1`, the fluorescence intensity was 16400 (active).
With `O=c1[nH]c(CN2CCOCC2)nc2scc(-c3ccccc3)c12` the fluorescence intensity was 4340 (inactive).
For `Cc1cc(NC(=O)Nc2ccc(Cl)cc2)n(-c2ccccc2)n1`, the fluorescence intensity was 5820 (inactive).
With `Cc1csc(SCC(=O)Nc2ccc(C)c(S(=O)(=O)N(C)C)c2)n1` the fluorescence intensity was 3940 (inactive).
With `Cc1ccc(N)cc1-n1c(C)ccc1C` the fluorescence intensity was 9500 (inactive).
In the case of `CC(C)NC(=O)C(=O)NCCN1CCN(S(=O)(=O)c2ccc(Cl)cc2)CC1`, the fluorescence intensity is reported as 10600 (inactive).
For `O=C(c1ccc(F)cc1)N1CCCC(c2nc(-c3cccs3)no2)C1` (stereo not given), the fluorescence intensity was 4320 (inactive).
For `COc1ccc(C=C2CCC3C(CCCC34OCCO4)C2=O)cc1` (stereo not given), the fluorescence intensity was 2890 (inactive).
With `Cc1ccc(-c2csc3nnc(SCC(=O)NCc4ccco4)n23)cc1` the fluorescence intensity was 16800 (active).
With `COc1ccc(C(=O)N/N=C2\CCS(=O)(=O)c3ccc(F)cc32)cc1OC` the fluorescence intensity was 4530 (inactive).
In the case of `CCOc1ccc(-c2nc(C)sc2CC(=O)O)cc1`, the fluorescence intensity is reported as 22400 (active).
In the case of `Cc1ccc(-c2nc3c(C)cc(Br)cn3c2Cc2ccccc2)cc1`, the fluorescence intensity is reported as 4960 (inactive).
With `Nc1c(C(=O)OCC(=O)Nc2ccc(OC(F)F)cc2)[nH]c(=O)[nH]c1=O` the fluorescence intensity was 3380 (inactive).
With `O=C(Nc1cccc(NC(=O)c2ccco2)c1)c1cnccn1` the fluorescence intensity was 23700 (active).
In the case of `Cc1ccc(S(=O)(=O)N2CC[C@H]3[C@@H](C2)C(=O)C[C@@H](c2ccccc2)N3S(=O)(=O)c2ccc(C)cc2)cc1`, the fluorescence intensity is reported as 6280 (inactive).
For `O=[N+]([O-])c1ccc(NCCCN2CCOCC2)c(Cl)c1`, the fluorescence intensity was 22800 (active).
For `O=C(Cn1cc(/C=N/NC(=O)c2cccc(C(F)(F)F)c2)c2ccccc21)Nc1ccc(F)cc1`, the fluorescence intensity was 23300 (active).
In the case of `O=S1(=O)C[C@@H](N2CCN(CCO)CC2)[C@H](COCc2ccccc2)N1`, the fluorescence intensity is reported as 4260 (inactive).
For `CCc1nc2ccc(C(=O)NC3CCN(Cc4ccccc4)CC3)cn2c1N(C)CCN1CCOCC1`, the fluorescence intensity was 3530 (inactive).
With `Nc1scc[n+]1Cc1cccc2cccnc12` the fluorescence intensity was 3430 (inactive).
With `Cc1ccc(CNC(=O)CSc2nnc3c(n2)[nH]c2ccc(F)cc23)cc1` the fluorescence intensity was 5580 (inactive).
For `CCCN1Cc2cccc(C(=O)NCc3ccccc3)c2C1=O`, the fluorescence intensity was 16800 (active).
In the case of `O=C(CNC(=O)c1ccccc1)NCC(=O)OCc1ccc(Cl)cc1`, the fluorescence intensity is reported as 22400 (active).
With `Cc1nc(CC(=O)NNS(=O)(=O)c2ccc(F)c(Cl)c2)cs1` the fluorescence intensity was 2630 (inactive).
For `CCC(C(=O)N1CCN(S(=O)(=O)c2sc(C(=O)O)c(C)c2C(=O)O)CC1)c1ccccc1` (stereo not given), the fluorescence intensity was 9090 (inactive).
For `COc1ccc(C(=O)CC2C(=O)N(C)C(=O)N(C)C2=O)cc1`, the fluorescence intensity was 3490 (inactive).
For `COCCn1c(CN2CCC(Cc3ccccc3)CC2)nc2c1c(=O)n(C)c(=O)n2C`, the fluorescence intensity was 2950 (inactive).
For `O=C(Nc1cccc2c1CCCC2)c1ccc(F)cc1`, the fluorescence intensity was 4040 (inactive).
In the case of `CC(=O)Nc1ccc(NC(=O)CSc2nnc(COc3ccccc3C)n2CC2CCCO2)cc1` (stereo not given), the fluorescence intensity is reported as 3370 (inactive).
With `Cc1ccc(S(=O)(=O)NCCC(=O)NCc2ccc(Cl)cc2)cc1C` the fluorescence intensity was 4140 (inactive).
With `COCOc1cccc(CN2CCC(C)(Oc3ccc(SC)cc3)C2)c1` (stereo not given) the fluorescence intensity was 3010 (inactive).
For `O=C(Nc1ccccc1N1CCN(C(=O)c2ccccc2)CC1)c1ccco1`, the fluorescence intensity was 3700 (inactive).
With `Cc1cccc(NC(=O)C2CCN(S(=O)(=O)c3cccc4cccnc34)CC2)c1` the fluorescence intensity was 5170 (inactive).
With `Cc1cccc(NC(=O)N(Cc2cc3cc(C)cc(C)c3[nH]c2=O)CC2COCCO2)c1` (stereo not given) the fluorescence intensity was 11500 (inactive).
With `CCN(CC)C(=O)C1=C(C)N(Cc2ccc(C(C)(C)C)cc2)C(=O)C(CC(=O)NCc2cccc3ccccc23)C1` (stereo not given) the fluorescence intensity was 3960 (inactive).
With `COC(=O)c1ccc2nc(-c3ccc(OC)c(OC)c3)c(Cc3ccccc3)n2c1` the fluorescence intensity was 4370 (inactive).
For `CCOc1ccc(CCN2C(=O)C(=O)N([C@@H](CC(C)C)CN3CCC[C@H]3CN3C(=O)C(=O)NC[C@@H]3Cc3ccccc3)C[C@@H]2CC(C)C)cc1`, the fluorescence intensity was 4830 (inactive).
In the case of `Cc1ccnc(NC(=O)c2ccoc2C)c1`, the fluorescence intensity is reported as 2220 (inactive).
For `COc1ccc(CCN2C(=O)C(C)=C(C)C2=O)cc1OC`, the fluorescence intensity was 3920 (inactive).
In the case of `COc1ccc(CNC(=O)C2CCCC2)cc1`, the fluorescence intensity is reported as 5540 (inactive).
For `COc1ccc(O)c(/C=N/N=C/c2cccc([N+](=O)[O-])c2)c1`, the fluorescence intensity was 3450 (inactive).
For `CC1(C(=O)NS(=O)(=O)c2ccccc2)CCN1C(=O)c1ccccc1` (stereo not given), the fluorescence intensity was 3830 (inactive).
For `O=C(O)c1ccc(N/N=C/c2cn(-c3ccccc3)nc2-c2cccs2)cc1`, the fluorescence intensity was 3970 (inactive).
With `COc1ccc(N2CCN(CCNC(=O)c3nnc(Cc4c(F)cccc4Cl)o3)CC2)cc1` the fluorescence intensity was 24000 (active).
For `O=C(CSc1nccc(=O)[nH]1)Nc1ccc(N2CCOCC2)c(Cl)c1`, the fluorescence intensity was 3800 (inactive).
In the case of `O=C(NNS(=O)(=O)c1ccc(Cl)cc1)C1CCN(Cc2ccccc2)CC1`, the fluorescence intensity is reported as 9590 (inactive).
With `Cc1ccc(CN(CC(=O)NC2CCCCC2)C(=O)c2csnn2)cc1` the fluorescence intensity was 5650 (inactive).
For `COc1ccc(OC)c(NC(=O)N[C@H](Cc2ccccc2)C(=O)NN)c1`, the fluorescence intensity was 5710 (inactive).
For `Nc1c(-c2ccccc2)nnn1Cc1ccccc1`, the fluorescence intensity was 5560 (inactive).
With `COCCn1c(CN(Cc2ccccc2)Cc2ccccc2)nc2c1c(=O)n(C)c(=O)n2C` the fluorescence intensity was 5270 (inactive).
